# Measured values as given in article PMC7862700, “An all-to-all approach to the identification of sequence-specific readers for epigenetic DNA modifications on cytosine”.
# Key:
# Assay in all cases: DAPPL (digital affinity profiling via proximity ligation, sequencing); 10 mM Tris-HCl pH 7.5, 50 mM NaCl, 1 mM DTT, 4% glycerol, room temperature, 30 min; GST-TFs on glutathione beads, 16-mer random dsDNA library, 0.1% formaldehyde crosslink after washing; high values mean tight binding
# FLI1 = target: T1, FLI1 (Homo sapiens, UniProt Q01543 1-452); settings: protein: recombinant; tags: N-terminal GST; dsDNA, one strand shown
# T1 sequence: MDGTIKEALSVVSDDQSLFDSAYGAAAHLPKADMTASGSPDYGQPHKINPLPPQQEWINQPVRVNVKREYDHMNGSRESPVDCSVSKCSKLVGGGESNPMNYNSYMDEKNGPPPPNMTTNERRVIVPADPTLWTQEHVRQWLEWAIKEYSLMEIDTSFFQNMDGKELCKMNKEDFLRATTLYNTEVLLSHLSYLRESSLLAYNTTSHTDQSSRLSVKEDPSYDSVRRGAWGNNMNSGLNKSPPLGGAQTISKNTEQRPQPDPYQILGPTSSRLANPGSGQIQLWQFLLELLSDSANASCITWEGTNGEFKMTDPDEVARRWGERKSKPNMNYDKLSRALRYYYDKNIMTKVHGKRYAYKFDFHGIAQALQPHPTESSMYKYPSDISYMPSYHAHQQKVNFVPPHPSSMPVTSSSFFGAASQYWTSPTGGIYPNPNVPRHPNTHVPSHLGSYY
# Procedure, shortened: (§1)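 Beads coated with glutathione captured GST-fused human transcription factors that had been expressed in yeast, and the factors were then given DNA barcodes and pooled with a tag-only sample. The pools were incubated with 200 nmole of a random double-stranded 16-mer DNA library in Tris/NaCl/DTT/glycerol buffer for 30 min at room temperature, washed, crosslinked with 0.1% formaldehyde and proximity-ligated with BsaI/T4 ligase at 37 °C for 1 h. PCR amplification and Illumina NextSeq500 sequencing came last. Binding signal is each hexamer's read frequency for a factor divided by its frequency for the tag-only sample.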
# ELK1 = target: T2, ELK1 (Homo sapiens, UniProt P19419 1-428); settings: protein: recombinant; tags: N-terminal GST; dsDNA, one strand shown
# T2 sequence: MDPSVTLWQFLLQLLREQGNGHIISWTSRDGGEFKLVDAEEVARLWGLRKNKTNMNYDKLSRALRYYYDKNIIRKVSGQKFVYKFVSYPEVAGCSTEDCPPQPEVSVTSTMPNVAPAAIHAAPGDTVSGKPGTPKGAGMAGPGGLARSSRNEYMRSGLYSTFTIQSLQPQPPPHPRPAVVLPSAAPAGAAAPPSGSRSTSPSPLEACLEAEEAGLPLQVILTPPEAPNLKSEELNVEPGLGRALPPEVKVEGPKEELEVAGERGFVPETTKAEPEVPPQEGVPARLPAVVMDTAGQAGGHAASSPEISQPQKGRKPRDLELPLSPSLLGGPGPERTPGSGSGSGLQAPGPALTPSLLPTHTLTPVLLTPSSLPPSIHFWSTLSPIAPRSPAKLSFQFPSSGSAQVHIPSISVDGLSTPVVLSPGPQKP
# Procedure, shortened: as §1
# GABPA = target: T3, GABPA (Homo sapiens, UniProt Q06546 1-454); settings: protein: recombinant; tags: N-terminal GST; dsDNA, one strand shown
# T3 sequence: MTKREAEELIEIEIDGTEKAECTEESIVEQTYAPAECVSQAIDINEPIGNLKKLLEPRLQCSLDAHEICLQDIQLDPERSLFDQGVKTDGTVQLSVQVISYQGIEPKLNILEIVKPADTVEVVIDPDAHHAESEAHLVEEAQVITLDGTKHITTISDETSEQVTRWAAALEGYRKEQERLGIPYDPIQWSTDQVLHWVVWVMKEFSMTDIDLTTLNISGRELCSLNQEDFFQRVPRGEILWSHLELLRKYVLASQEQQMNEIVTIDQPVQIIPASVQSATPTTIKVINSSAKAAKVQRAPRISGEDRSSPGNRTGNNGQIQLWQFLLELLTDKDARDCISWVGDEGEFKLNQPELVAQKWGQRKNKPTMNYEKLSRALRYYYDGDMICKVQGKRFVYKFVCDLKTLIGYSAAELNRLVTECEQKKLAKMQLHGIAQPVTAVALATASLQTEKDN
# Procedure, shortened: as §1
# ERG = target: T4, ERG (Homo sapiens, UniProt P11308 1-479); settings: protein: recombinant; tags: N-terminal GST; dsDNA, one strand shown
# T4 sequence: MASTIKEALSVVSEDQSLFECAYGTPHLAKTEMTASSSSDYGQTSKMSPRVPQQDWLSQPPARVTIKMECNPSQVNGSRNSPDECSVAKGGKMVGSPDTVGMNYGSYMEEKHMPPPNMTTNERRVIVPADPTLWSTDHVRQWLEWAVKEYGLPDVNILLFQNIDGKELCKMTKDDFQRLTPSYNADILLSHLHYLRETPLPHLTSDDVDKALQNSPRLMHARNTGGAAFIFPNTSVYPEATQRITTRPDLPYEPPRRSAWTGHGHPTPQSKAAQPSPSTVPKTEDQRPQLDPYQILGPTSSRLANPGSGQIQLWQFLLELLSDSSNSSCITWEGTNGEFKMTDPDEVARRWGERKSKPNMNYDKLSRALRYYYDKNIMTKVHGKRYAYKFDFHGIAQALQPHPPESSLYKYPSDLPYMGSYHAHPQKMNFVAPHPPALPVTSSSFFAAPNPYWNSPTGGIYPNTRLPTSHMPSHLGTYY
# Procedure, shortened: as §1
# ELF1 = ELF1 (Homo sapiens, UniProt P32519 1-619); settings: protein: recombinant; tags: N-terminal GST; dsDNA, one strand shown
# Sequence of ELF1 (P32519 whole entry): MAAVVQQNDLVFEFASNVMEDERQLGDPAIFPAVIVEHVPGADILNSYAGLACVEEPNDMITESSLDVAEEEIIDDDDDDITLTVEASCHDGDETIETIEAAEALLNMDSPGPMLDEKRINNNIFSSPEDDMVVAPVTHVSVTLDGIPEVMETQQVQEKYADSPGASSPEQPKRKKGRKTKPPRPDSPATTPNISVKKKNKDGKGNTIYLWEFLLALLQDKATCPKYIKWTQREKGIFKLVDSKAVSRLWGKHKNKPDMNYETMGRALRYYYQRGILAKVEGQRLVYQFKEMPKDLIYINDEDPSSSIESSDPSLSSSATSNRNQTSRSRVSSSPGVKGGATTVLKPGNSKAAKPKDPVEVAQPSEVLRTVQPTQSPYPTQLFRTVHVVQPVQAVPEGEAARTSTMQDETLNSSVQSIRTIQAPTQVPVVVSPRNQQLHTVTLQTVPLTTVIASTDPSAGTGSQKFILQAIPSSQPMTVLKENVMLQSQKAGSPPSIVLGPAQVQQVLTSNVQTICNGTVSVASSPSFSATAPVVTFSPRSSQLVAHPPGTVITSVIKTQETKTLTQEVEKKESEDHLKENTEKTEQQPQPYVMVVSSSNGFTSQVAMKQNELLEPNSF
# Procedure, shortened: as §1
# EHF = target: T5, EHF (Homo sapiens, UniProt Q9NZC4 1-300); settings: protein: recombinant; tags: N-terminal GST; dsDNA, one strand shown
# T5 sequence: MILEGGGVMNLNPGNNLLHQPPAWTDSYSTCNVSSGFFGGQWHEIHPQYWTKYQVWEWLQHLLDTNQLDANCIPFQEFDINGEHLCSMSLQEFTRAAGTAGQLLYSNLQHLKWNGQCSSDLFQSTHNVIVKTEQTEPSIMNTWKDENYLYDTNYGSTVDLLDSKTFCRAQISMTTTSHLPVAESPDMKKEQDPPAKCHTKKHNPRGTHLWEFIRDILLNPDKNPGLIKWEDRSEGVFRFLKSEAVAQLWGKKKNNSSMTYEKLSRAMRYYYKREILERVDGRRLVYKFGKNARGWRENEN
# Procedure, shortened: as §1
# SPI1 = SPI1 (Homo sapiens, UniProt P17947 1-270); settings: protein: recombinant; tags: N-terminal GST; dsDNA, one strand shown
# Procedure, shortened: as §1
# SPIB = SPIB (Homo sapiens, UniProt Q01892 1-262); settings: protein: recombinant; tags: N-terminal GST; dsDNA, one strand shown
# Sequence of SPIB (Q01892 whole entry): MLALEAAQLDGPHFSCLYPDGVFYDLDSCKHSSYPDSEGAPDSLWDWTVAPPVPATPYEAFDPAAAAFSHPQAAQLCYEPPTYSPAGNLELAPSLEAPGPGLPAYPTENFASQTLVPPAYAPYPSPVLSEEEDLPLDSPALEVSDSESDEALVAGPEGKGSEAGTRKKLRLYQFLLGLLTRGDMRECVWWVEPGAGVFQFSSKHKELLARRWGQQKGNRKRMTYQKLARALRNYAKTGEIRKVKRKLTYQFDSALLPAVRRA
# Procedure, shortened: as §1
# ELK3 = target: T6, ELK3 (Homo sapiens, UniProt P41970 1-407); settings: protein: recombinant; tags: N-terminal GST; dsDNA, one strand shown
# T6 sequence: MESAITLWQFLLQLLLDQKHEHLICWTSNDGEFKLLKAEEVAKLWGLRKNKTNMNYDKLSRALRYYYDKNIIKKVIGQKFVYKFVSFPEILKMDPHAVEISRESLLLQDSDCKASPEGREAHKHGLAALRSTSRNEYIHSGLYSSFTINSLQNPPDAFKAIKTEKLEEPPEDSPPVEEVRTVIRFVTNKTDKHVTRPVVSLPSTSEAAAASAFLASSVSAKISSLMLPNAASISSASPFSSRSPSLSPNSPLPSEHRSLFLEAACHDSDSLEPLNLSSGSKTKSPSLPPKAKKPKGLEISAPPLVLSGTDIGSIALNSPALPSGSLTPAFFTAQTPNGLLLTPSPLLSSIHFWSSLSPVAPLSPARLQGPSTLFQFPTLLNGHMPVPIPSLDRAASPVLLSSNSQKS
# Procedure, shortened: as §1
# FEV = target: T7, FEV (Homo sapiens, UniProt Q99581 1-238); settings: protein: recombinant; tags: N-terminal GST; dsDNA, one strand shown
# T7 sequence: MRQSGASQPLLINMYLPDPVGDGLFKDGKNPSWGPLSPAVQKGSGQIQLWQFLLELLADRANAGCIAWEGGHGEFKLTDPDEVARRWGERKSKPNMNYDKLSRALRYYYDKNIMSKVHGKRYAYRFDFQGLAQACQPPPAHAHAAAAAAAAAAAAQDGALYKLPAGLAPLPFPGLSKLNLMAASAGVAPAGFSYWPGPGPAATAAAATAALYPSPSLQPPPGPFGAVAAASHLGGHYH
# Procedure, shortened: as §1
# ETV5 = ETV5 (Homo sapiens, UniProt P41161 1-510); settings: protein: recombinant; tags: N-terminal GST; dsDNA, one strand shown
# Sequence of ETV5 (P41161 whole entry): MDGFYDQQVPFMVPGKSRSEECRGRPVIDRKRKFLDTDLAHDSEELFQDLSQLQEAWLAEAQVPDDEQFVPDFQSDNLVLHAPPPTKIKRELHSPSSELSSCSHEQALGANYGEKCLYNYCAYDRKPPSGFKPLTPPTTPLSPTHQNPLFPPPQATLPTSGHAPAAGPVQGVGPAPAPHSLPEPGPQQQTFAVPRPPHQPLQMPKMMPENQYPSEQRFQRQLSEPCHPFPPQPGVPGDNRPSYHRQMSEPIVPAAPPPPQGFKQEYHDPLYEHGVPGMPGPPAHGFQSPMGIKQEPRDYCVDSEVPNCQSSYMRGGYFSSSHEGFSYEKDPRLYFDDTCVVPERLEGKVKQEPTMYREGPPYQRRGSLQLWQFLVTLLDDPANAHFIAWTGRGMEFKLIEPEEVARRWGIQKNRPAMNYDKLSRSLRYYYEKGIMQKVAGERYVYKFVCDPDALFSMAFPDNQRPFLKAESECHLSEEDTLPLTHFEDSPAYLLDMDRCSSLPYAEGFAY
# Procedure, shortened: as §1
# HSF1 = HSF1 (Homo sapiens, UniProt Q00613 1-529); settings: protein: recombinant; tags: N-terminal GST; chain copies: 3; dsDNA, one strand shown
# Sequence of HSF1 (Q00613 whole entry): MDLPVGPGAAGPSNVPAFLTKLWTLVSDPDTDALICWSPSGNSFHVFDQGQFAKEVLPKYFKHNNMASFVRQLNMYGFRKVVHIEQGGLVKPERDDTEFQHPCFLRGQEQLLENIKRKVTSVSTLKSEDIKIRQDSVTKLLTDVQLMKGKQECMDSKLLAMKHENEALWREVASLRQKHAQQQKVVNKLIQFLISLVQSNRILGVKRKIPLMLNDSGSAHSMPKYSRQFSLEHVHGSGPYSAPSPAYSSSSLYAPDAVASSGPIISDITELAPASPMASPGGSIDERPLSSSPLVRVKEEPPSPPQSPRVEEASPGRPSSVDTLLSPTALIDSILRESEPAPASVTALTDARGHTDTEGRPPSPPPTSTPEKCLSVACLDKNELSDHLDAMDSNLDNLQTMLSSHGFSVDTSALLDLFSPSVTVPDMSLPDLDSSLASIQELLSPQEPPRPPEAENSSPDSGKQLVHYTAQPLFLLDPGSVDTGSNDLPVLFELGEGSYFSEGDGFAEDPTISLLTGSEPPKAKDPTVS
# Procedure, shortened: as §1
# SPIC = target: T8, SPIC (Homo sapiens, UniProt Q8N5J4 1-248); settings: protein: recombinant; tags: N-terminal GST; dsDNA, one strand shown
# T8 sequence: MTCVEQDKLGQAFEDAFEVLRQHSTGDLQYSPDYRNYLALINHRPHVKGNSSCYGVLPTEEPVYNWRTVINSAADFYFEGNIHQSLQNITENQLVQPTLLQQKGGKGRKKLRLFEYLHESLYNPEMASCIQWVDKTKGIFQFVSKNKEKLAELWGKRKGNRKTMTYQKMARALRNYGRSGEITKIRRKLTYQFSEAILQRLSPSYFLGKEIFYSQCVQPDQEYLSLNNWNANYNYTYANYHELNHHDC
# Procedure, shortened: as §1
# ELF4 = ELF4 (Homo sapiens, UniProt Q99607 1-663); settings: protein: recombinant; tags: N-terminal GST; dsDNA, one strand shown
# Sequence of ELF4 (Q99607 whole entry): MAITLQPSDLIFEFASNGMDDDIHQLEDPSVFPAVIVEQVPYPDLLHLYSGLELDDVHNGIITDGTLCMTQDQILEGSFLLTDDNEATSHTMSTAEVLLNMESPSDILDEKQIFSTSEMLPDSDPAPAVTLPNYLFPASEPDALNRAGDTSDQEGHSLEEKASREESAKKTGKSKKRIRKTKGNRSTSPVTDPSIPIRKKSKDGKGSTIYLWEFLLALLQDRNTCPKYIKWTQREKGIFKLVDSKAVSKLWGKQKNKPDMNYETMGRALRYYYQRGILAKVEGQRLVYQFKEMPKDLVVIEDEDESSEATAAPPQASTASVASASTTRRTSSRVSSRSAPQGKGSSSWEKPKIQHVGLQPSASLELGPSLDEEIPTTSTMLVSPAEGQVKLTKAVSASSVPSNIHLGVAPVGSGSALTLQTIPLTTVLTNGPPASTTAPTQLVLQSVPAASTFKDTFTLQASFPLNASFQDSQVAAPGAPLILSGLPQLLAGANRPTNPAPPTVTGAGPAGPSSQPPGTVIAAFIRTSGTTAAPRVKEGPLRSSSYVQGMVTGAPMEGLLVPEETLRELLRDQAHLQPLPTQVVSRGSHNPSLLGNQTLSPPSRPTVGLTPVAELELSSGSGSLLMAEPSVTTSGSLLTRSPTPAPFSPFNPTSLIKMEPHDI
# Procedure, shortened: as §1
# ELK4 = target: T9, ELK4 (Homo sapiens, UniProt P28324-2 1-405); settings: protein: recombinant; tags: N-terminal GST; dsDNA, one strand shown
# T9 sequence: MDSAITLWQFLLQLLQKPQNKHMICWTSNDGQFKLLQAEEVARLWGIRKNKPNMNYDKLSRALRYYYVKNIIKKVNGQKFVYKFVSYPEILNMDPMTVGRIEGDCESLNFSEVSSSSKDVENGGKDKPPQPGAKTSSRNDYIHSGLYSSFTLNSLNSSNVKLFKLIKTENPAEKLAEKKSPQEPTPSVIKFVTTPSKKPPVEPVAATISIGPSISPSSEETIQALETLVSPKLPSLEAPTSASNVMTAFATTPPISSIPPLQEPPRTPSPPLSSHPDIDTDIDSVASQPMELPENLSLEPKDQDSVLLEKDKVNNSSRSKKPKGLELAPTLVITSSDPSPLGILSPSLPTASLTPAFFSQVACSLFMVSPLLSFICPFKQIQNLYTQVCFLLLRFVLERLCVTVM
# Procedure, shortened: as §1
# ETV2 = target: T10, ETV2 (Homo sapiens, UniProt O00321 1-342); settings: protein: recombinant; tags: N-terminal GST; dsDNA, one strand shown
# T10 sequence: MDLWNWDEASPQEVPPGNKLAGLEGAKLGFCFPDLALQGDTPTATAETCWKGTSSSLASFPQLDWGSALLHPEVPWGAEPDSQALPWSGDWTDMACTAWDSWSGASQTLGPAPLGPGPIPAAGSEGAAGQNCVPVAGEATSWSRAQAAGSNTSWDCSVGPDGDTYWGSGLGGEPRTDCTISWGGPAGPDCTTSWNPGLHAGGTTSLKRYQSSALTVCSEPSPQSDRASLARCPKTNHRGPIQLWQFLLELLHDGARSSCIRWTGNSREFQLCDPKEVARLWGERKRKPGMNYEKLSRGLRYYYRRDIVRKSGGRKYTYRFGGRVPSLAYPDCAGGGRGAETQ
# Procedure, shortened: as §1
# ELF3 = target: T11, ELF3 (Homo sapiens, UniProt P78545 1-371); settings: protein: recombinant; tags: N-terminal GST; dsDNA, one strand shown
# T11 sequence: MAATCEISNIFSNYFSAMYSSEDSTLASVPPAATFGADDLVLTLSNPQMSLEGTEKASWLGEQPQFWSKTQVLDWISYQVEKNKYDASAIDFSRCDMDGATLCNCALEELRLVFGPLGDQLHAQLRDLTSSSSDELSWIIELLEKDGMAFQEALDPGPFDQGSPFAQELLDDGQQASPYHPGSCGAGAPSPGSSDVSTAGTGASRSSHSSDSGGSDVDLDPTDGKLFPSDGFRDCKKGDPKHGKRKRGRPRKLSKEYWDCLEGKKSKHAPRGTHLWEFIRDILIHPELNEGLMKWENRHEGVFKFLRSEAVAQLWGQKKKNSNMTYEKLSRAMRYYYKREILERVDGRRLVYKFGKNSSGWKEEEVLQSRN
# Procedure, shortened: as §1
# CRX = CRX (Homo sapiens, UniProt O43186 1-299); settings: protein: recombinant; tags: N-terminal GST; dsDNA, one strand shown
# Sequence of CRX (O43186 whole entry): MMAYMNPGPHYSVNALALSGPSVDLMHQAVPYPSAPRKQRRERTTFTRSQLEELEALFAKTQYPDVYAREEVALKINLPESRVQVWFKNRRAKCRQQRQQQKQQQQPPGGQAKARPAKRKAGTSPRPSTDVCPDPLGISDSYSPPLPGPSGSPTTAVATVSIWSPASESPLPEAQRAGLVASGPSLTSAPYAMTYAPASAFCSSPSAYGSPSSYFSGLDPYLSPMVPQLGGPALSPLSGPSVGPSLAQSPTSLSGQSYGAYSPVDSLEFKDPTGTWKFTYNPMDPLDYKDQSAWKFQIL
# Procedure, shortened: as §1
# ETV1 = ETV1 (Homo sapiens, UniProt P50549 1-477); settings: protein: recombinant; tags: N-terminal GST; dsDNA, one strand shown
# Sequence of ETV1 (P50549 whole entry): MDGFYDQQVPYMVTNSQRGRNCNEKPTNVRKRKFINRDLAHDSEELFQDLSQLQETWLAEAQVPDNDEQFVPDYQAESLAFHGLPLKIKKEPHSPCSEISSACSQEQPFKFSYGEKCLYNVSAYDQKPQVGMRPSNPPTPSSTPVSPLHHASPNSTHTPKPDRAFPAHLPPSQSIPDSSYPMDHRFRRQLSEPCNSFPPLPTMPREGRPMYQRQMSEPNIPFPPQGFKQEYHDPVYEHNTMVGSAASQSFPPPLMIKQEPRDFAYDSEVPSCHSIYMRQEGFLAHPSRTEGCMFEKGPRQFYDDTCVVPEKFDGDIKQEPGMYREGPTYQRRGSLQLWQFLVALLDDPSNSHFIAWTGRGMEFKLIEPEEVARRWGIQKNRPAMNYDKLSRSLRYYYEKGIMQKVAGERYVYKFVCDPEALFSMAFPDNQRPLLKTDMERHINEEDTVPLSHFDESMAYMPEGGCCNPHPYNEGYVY
# Procedure, shortened: as §1
sequence,measurement,setting,value
ATGTTT,binding signal,FLI1,"1.48 fold enrichment (6-mer frequency, TF over GST control)"
same,binding signal,ELK1,"1.37 fold enrichment (6-mer frequency, TF over GST control)"
same,binding signal,GABPA,"1.36 fold enrichment (6-mer frequency, TF over GST control)"
same,binding signal,ERG,"1.39 fold enrichment (6-mer frequency, TF over GST control)"
same,binding signal,ELF1,"1.41 fold enrichment (6-mer frequency, TF over GST control)"
same,binding signal,EHF,"1.41 fold enrichment (6-mer frequency, TF over GST control)"
same,binding signal,SPI1,"1.33 fold enrichment (6-mer frequency, TF over GST control)"
same,binding signal,SPIB,"1.38 fold enrichment (6-mer frequency, TF over GST control)"
same,binding signal,ELK3,"1.43 fold enrichment (6-mer frequency, TF over GST control)"
same,binding signal,FEV,"1.36 fold enrichment (6-mer frequency, TF over GST control)"
same,binding signal,ETV5,"1.4 fold enrichment (6-mer frequency, TF over GST control)"
same,binding signal,HSF1,"1.32 fold enrichment (6-mer frequency, TF over GST control)"
same,binding signal,SPIC,"1.27 fold enrichment (6-mer frequency, TF over GST control)"
same,binding signal,ELF4,"1.3 fold enrichment (6-mer frequency, TF over GST control)"
same,binding signal,ELK4,"1.37 fold enrichment (6-mer frequency, TF over GST control)"
same,binding signal,ETV2,"1.41 fold enrichment (6-mer frequency, TF over GST control)"
same,binding signal,ELF3,"1.34 fold enrichment (6-mer frequency, TF over GST control)"
same,binding signal,CRX,"1.26 fold enrichment (6-mer frequency, TF over GST control)"
same,binding signal,ETV1,"1.26 fold enrichment (6-mer frequency, TF over GST control)"
